Assay outcomes from PubChem BioAssay.
Most compounds without a hit are left out; they make up all but 31% or so of the library.
CYP2C9 activ: activators of human CYP2C9. P11712. recombinant CYP2C9, luciferin-H conversion, luminescence; hits give high values; factor 1 = untreated enzyme, 0 = blocked. activation factor at 5 µM. 96,000 compounds, 1.4% hits. AID 1024;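 active = activation factor of 2 or more for CYP2C9 at a 5 µM dose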
Target sequence (P11712 whole entry, looked up): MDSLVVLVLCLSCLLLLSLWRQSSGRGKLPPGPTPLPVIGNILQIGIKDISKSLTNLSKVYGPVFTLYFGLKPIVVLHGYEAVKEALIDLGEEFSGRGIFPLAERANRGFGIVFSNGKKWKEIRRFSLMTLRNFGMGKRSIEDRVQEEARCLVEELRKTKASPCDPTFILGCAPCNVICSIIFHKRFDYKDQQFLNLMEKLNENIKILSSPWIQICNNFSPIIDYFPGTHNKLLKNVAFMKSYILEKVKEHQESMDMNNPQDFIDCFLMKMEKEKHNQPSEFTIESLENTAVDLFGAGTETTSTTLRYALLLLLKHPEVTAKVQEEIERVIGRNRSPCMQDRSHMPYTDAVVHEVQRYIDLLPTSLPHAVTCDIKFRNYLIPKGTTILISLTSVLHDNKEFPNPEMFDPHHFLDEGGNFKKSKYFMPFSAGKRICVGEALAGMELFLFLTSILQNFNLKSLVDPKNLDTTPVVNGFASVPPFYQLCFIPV
CYP2C19 act: increases human CYP2C19 enzyme activity; P33261; recombinant CYP2C19, luciferin-H EGE luminescence; hits give high values; 0 = fully inhibited enzyme, 1 = untreated enzyme; activation factor at 5 µM; 96,000 tested, under 10 active;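 active = activation factor of at least 2 at 5 µM in the primary screen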
CYP2C19 inh: human CYP2C19 inhibition. 96,000 compounds, 21% hits. CYP2C19 Supersomes, luciferin-H EGE luminescence, 30 min. inhibition, % at 5 µM. P33261;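 active = CYP2C19 inhibition above a set limit at 5 µM in the primary screen, cut at about 50% in these data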
CYP2C9 inhib: inhibitors of human CYP2C9; P11712; CYP2C9 Supersomes, luciferin-H conversion, luminescence; inhibition, % at 5 µM; 96,000 compounds, 20% hits; AID 777;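 active = blocking of liver enzyme CYP2C9 beyond about 50% at 5 µM, limit read from the data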
PLAP activator: human PLAP activation. P05187. purified PLAP enzyme, luminescent substrate read-out; hits give high values. activation fold at 20 µM. 96,000 compounds, 1.2% hits. AID 696; in the data active = activation fold above about 2
Large screens that a line does not name were inactive.

CCCCC(=O)Nc1ccc(C(=O)N2CCN(c3ccccc3OC)CC2)cc1	CYP2C19 inh 57, CYP2C9 inhib 77
CCN(CC)S(=O)(=O)c1ccc(C(=O)NCC(c2cccs2)N2CCOCC2)cc1 (stereo not drawn)	none
COc1ccc(CCNCc2csc3nc4ccccc4n23)cc1OC	none
Cc1nc2ncnn2c(C)c1CCC(=O)NCCCN1CCN(c2cccc(Cl)c2)CC1	none
CCCC(=O)Nc1ccccc1NC(=O)C1CCCCC1	none
COc1cc2c(C)nc3onc(-c4ccccc4)c3c2cc1OC	CYP2C19 inh 54, CYP2C9 inhib 77
O=C(CSc1cc(Cl)ccc1Cl)NCC1CCCO1 (stereo not drawn)	CYP2C9 activ 3.2, CYP2C19 inh 74
CSCC[C@H](NC(=O)Nc1ccc(C)cc1C)C(=O)O	none
Cc1cccc(NC(=O)Cn2c(C)c(C#N)c3ccccc32)c1C	CYP2C19 inh 87, CYP2C9 inhib 87
O=C(NCCCN1CCc2ccccc2C1)Nc1ccc(Cl)cc1	none
O=C(NCc1cccs1)C1CCCN1S(=O)(=O)c1ccccc1F (stereo not drawn)	CYP2C19 inh 52.7
CCOC(=O)Cc1c(C)c2c(C)nn(-c3ccccc3)c2oc1=O	none
Cc1cc(S(=O)(=O)N2CCN(c3c(C)cccc3C)CC2)ccc1F	CYP2C19 inh 97, CYP2C9 inhib 98
CCOC(=O)c1c(C)c(C(=O)Nc2ccccc2)c(C)n1CC	none
Cc1ccc(Oc2ccc(-c3nc(N)nc(N)n3)cc2)cc1	none
S=C(NC1CCCCC1)c1ccc2c(c1)OCO2	CYP2C19 inh 83.3
O=C(COC(=O)CCS(=O)(=O)c1ccc(Cl)cc1)NC1CCCCC1	none
COc1ccc(S(=O)(=O)N(C)c2ccc(C(=O)N3CCOCC3)cc2)cc1OC	none
Cc1cccc(Oc2ccc(N)cc2)c1	CYP2C19 inh 84
O=C(NC1CCCC1)c1nc2c(nnn2Cc2ccccc2Cl)c(=O)[nH]1	none
Cc1nccn1CC(O)COC1CCCCC1 (stereo not drawn)	none
CC(C)CNS(=O)(=O)c1ccc(S(=O)(=O)N2CCN(CCC#N)CC2)cc1	none
Cn1c(=O)oc2cc(S(=O)(=O)NCc3ccccc3)ccc21	CYP2C19 inh 59
CCN1C(c2ccc(F)cc2)=CS/C1=C(\C#N)c1nnc2n1-c1ccccc1SC2	CYP2C9 activ 2.3
COC(=O)c1ccc(NC(=O)c2ccccc2N(C)S(=O)(=O)c2ccccc2)cc1	none
CCOC(=O)c1cccc(NC(=O)CN2CCN(c3ccc(OC)cc3)CC2)c1	CYP2C19 inh 54.0, CYP2C9 inhib 73.2
CCC(C)NC(=O)CS(=O)Cc1nc(-c2ccccc2C)oc1C (stereo not drawn)	none
COC(=O)c1nnn(CC(=O)Nc2ccc(C)c(F)c2)c1C(=O)OC	none
O=C(COc1ccc(Cl)cc1)NCCCn1ccnc1	CYP2C19 inh 99, CYP2C9 inhib 90
CCOC(=O)c1nn(-c2ccc(Cl)cc2)c2nc(Nc3ccccc3)cc(=O)n12	none
Cc1ccc(NC(=O)COc2ccc(/C=C3/SC(=Nc4ccccc4)N(Cc4cccnc4)C3=O)cc2)cc1	CYP2C9 inhib 53
O=C(OC1CCOC1=O)c1ccc2ccccc2n1 (stereo not drawn)	none
CCC(C)Nc1nc(CN2CCOCC2)nc2sc3c(c12)CCC3 (stereo not drawn)	none
Cc1ccc(CNc2ccc(CNc3ncn[nH]3)cc2)cc1	CYP2C19 inh 76.7, CYP2C9 inhib 62.7
CC(C)COc1ccc(CSCCNC(=S)Nc2ccccc2)cc1	CYP2C9 inhib 58
O=C1CC(N2CCN(c3ccc(S(=O)(=O)N4CCCC4)cc3)CC2)C(=O)N1c1ccc(F)cc1 (stereo not drawn)	none
CC(C)(C)C(=O)NC(Nc1cccc2cccnc12)C(Cl)(Cl)Cl (stereo not drawn)	CYP2C19 inh 53.7, CYP2C9 inhib 54.1
COc1ccc(CNc2oc(Cc3cccc4ccccc34)nc2C#N)cc1	CYP2C19 inh 79, CYP2C9 inhib 96
O=C(NCc1ccccc1Cl)C1CCN(C(=O)c2sccc2-n2cccc2)CC1	CYP2C19 inh 61
O=C(C1CCCCC1)N1CCN(S(=O)(=O)c2ccc(Br)cc2)CC1	none
C=CCOc1nc2c(c(=O)n(C)c(=O)n2C)n1C	none
O=C(Cn1nc(Cc2cccnc2)c2ccccc2c1=O)N1CCN(c2ccccn2)CC1	CYP2C9 inhib 86.9
CCCn1c(C2CC(=O)N(c3cc(OC)ccc3OC)C2)nc2ccccc21 (stereo not drawn)	none
COc1ccc(N2CCN(CC(O)c3c[nH]c4ccc(OC)cc34)CC2C)cc1 (stereo not drawn)	none
O=C1OC(c2ccc(Cl)cc2)/C(=C(/O)c2ccccc2)C1=O (stereo not drawn)	CYP2C9 inhib 53
COC(=O)c1ccccc1S(=O)(=O)N(Cc1cc2ccc(OC)cc2[nH]c1=O)CC1CCCO1 (stereo not drawn)	CYP2C9 inhib 90
CCc1nc(SCc2cccnc2)c(C#N)cc1C	CYP2C19 inh 57
c1cc(CNc2ccc3c(c2)OCO3)ccn1	CYP2C19 inh 71.0, CYP2C9 inhib 62.8
COc1cc(/C=N/NC(=O)CCc2c(C)n[nH]c2C)ccc1O	none
N#Cc1nc(Cc2cccc3ccccc23)oc1NCc1ccco1	none
c1ccc2c(c1)nc(N1CCOCC1)c1c3ccccc3[nH]c21	none
Cc1cccc(OCC(=O)NC(=S)Nc2ccc(S(=O)(=O)NC3CCCCC3)cc2)c1	CYP2C9 inhib 93
COc1ccc(OC)c(N(CC(=O)NCc2ccncc2)S(C)(=O)=O)c1	CYP2C19 inh 78, CYP2C9 inhib 52
Cc1ccc(SC(C)c2nc(-c3ccncc3)no2)cc1 (stereo not drawn)	CYP2C19 inh 99.6, CYP2C9 inhib 96.5
O=C(NCCc1ccc(Cl)cc1)c1cnc2n(c1=O)CCS2	CYP2C19 inh 54.9
Cc1cc(C)cc(Oc2ccc(N)cc2)c1	CYP2C19 inh 82
CCOCCCNC(=O)C1CCN(C(=O)Nc2ccc(Cl)cc2)CC1	none
S=C(Nc1ccc2snnc2c1)N1CCN(c2ccccn2)CC1	none
Cc1ccc(S(=O)(=O)N2CCN(S(=O)(=O)c3ccccc3)C2c2ccc(N(C)C)cc2)cc1 (stereo not drawn)	CYP2C19 inh 94, CYP2C9 inhib 88
O=C(Nc1cccc2ccccc12)N1CCOCC1	none
COCCn1c(SCC(=O)Nc2cccc(OC)c2)nnc1-c1ccc(Cl)cc1	CYP2C19 inh 93.5, CYP2C9 inhib 67.4
O=C(Nc1cccc(F)c1)c1ccccc1	none
COc1ccc(CC(=O)Nc2ccc(S(=O)(=O)Nc3nccc(C)n3)cc2)cc1	PLAP activator 2.1
